Source: PubChem BioAssay (National Center for Advancing Translational Sciences (NCATS))
Hits are enriched below; roughly 5.8% of the tested compounds scored in any of these assays.
PINK1 expr mod = modulators of PINK1 expression; Potency, µM (series often up to 76.6 µM), inactives show at the top dose activation (PINK1 increase), actives largely listed as activators; PINK1 immunofluorescence, high-content cytometry, 24 h; 0.2% of 410,000 active; active means well fitted activation curve with a large enough effect; inconclusive means small, poorly fitted or top-dose-only effect; cell line not stated here; further: % of control where 0% means no effect; nearly all actives have a fitted effect of over 65% in size
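Cells are seeded, rested 12 hours, then given compound at five concentrations or DMSO for 24 hours. After fixation, blocking and antibody staining, PINK1 amount and mitochondrial localization are scored; CCCP serves as control.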
KB-3-1 tox = kills parental KB-3-1 adenocarcinoma cells | KB-3-1 viability, CellTiter-Glo ATP luminescence, 72 h | 1.4% of 400,000 active | Potency, µM (top dose mostly 46.1 µM), most hits filed as cytotoxic; further: on the % scale 0 is the no-effect control and ±100 the full control effect; nearly all actives have a fitted effect of over 60% in size
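Multi-concentration cytotoxicity screen in KB-3-1 cells grown in DMEM lacking phenol red with 10% FBS. After 72 h at 37 °C with compound, ATP-dependent luminescence was recorded.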
SW480 rereplic = DNA re-replication induction in SW480 cells. 1.8% of 340,000 active. Potency, µM (titrated, usually from 46.1 µM), inactives show at the top dose re-replication activation, hits mostly activators. SW480 DNA re-replication, Hoechst DNA content imaging, 48 h. AID 624297; further: % of control where 0% means no effect; nearly all actives have a fitted effect of over 55% in size
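First, 250 cells per well were seeded. Next, compound or vehicle (23 nL) was pinned in, plates sat 48 hr at 37 C. Finally Hoechst was added for 40 min before fluorescence scanning.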
KB-V1 MDR tox = KB-V1 MDR subline cytotoxicity; 3.4% of 400,000 active; AID 1347076; Potency, µM (series often up to 46.1 µM), usual class: cytotoxic; KB-V1 MDR cells viability, CellTiter-Glo, 72 h; further: on the % scale 0 is the no-effect control and ±100 the full control effect; nearly all actives have a fitted effect of over 60% in size
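Following 72 h at 37 degrees C with compound, KB-V1 cell viability was read by CellTiter-Glo luminescence, medium being phenol-red-free DMEM plus 10% FBS; concentration-response parameters came from normalized, curve-fitted qHTS data.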
MCF10A rerep = DNA re-replication induction in MCF 10a cells. AID 624296. MCF 10A DNA re-replication, Hoechst nuclear intensity, 48 h. Potency, µM (series often up to 46.1 µM), without a hit: at the highest dose activity, positive = re-replication, actives largely listed as activators. 2.9% of 350,000 active; further: % of control where 0% means no effect; nearly all actives have a fitted effect of over 50% in size
ALOX12 inh = inhibitors of human 12S-lipoxygenase ALOX12; P18054; 1.1% of 580,000 active; Potency, µM (doses to about 108 µM), for the others: at the highest dose activity change, negative = inhibition, hits mostly inhibitors; purified 12hLO, xylenol orange hydroperoxide absorbance; further: on the % scale 0 is the no-effect control and ±100 the full control effect
Target sequence (P18054 whole entry, looked up): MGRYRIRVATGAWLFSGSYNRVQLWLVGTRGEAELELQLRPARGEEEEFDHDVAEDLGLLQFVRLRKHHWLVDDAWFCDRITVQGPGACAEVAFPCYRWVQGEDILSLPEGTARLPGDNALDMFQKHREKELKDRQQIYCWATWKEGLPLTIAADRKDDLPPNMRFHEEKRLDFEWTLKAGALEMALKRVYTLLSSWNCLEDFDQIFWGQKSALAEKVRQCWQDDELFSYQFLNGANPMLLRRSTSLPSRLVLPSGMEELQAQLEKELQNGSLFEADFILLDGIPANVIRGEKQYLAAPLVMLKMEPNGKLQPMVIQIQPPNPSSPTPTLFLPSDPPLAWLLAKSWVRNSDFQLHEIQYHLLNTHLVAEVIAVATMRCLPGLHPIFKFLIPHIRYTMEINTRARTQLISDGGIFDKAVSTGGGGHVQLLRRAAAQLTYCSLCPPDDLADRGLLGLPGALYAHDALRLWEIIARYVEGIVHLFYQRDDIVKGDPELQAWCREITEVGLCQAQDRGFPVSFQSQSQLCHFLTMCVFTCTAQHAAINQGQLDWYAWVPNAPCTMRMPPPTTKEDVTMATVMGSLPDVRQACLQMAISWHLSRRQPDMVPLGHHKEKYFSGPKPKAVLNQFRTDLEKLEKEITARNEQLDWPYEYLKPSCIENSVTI
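Purified human 12hLO at 150 nM in 25 mM Hepes, 0.01% Triton X-100, pH 7.0, preincubated 15 min at room temperature with compound. Reaction started with 40 uM arachidonic acid, 30 min at room temperature. Hydroperoxide measured by Fe-xylenol orange, 573/405 nm absorbance ratio.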
The depositor's hits bear a star; i = inactive; u = inconclusive; x = not tested or not shown; [ ] = dose if it differs, or a comment. Unless noted, the call rests on the fitted dose curve; in most records, active means well fitted curve in the direction sought with a large enough effect; inconclusive means small, poorly fitted or top-dose-only effect, or another doubt; inactive means no such curve, though single readings can be large; an effect the other way counts as inactive or inconclusive. Potency means the concentration at half of the fitted maximal effect.

SMILES	PINK1 expr mod	KB-3-1 tox	SW480 rereplic	KB-V1 MDR tox	MCF10A rerep	ALOX12 inh
O=S1(=O)C[C@H](N2CCN(c3ccccc3F)CC2)[C@@H](S(=O)(=O)c2ccccc2)C1	x	x	x	x	x	-35%
COC(=O)c1sccc1NC(=O)CSc1ccccc1NS(=O)(=O)c1ccc(Br)cc1	-3%	21µM*	28%	4.1µM*	18%	-20%
CCOC(=O)CC1(C)N(S(=O)(=O)c2ccc(C)cc2)c2ccccc2N1S(=O)(=O)c1ccc(C)cc1	x	i	x	u	x	11%
NS(=O)(=O)c1ccc(-c2ccc(/C=N/NC(=O)c3ccc([N+](=O)[O-])cc3)o2)cc1	40µM*	i	-1%	i	4%	-4%
COc1ccc(-c2cc(C(F)(F)F)nc(S(=O)(=O)CCC(=O)N3CCOCC3)n2)cc1	0%	u	u	u	8.2µM*	35%
O=C(Nc1ncc2c(n1)-c1ccccc1OC2)c1ccc(F)cc1	0%	u	-4%	i	1%	3%
COc1cccc(-c2nn(C)c3sc(C(=O)NCc4ccco4)cc23)c1	1%	u	9%	i	6.3µM*	u
COc1ccc2[nH]c(-c3ccc(C)cc3)cc(=O)c2c1	2%	9.2µM*	u	u	u	x
CCSc1nc2c(c(=O)[nH]c(=O)n2C)n1C/C=C(/C)Cl	3%	i	0%	i	6%	17%
Cc1ccc2nc(N3C(=O)C(O)=C(C(=O)c4ccc(C)o4)C3c3ccc(O)cc3)sc2c1 (configuration not stated)	4%	i	15%	u	u	28µM*
CCOCCn1c(SCc2ccc(F)cc2)nc2c1c(=O)[nH]c(=O)n2C	1%	i	-8%	i	1%	31%
CCn1c(SCC(=O)N/N=C/C=C\c2ccccc2[N+](=O)[O-])nc2ccccc21	9%[38.3 µM]	u	-1%	7.3µM*	15%	5%
CCC(C(=O)O)N1C(=O)/C(=C/C(C)=C/c2ccccc2)SC1=S (configuration not stated)	1%	i	-6%	i	18%	u
O=C(/C=C/c1ccccc1)N1CCC(c2ccccc2)C1 (configuration not stated)	1%	i	-32%	21µM*	-8%	-12%
Brc1ccc(-c2ccc(-c3nnc(-c4ccco4)o3)o2)cc1	x	x	x	x	x	14µM*
Cc1ccc(CNC(=O)C(=O)NCC2CCCN2S(=O)(=O)c2cccs2)cc1 (configuration not stated)	0%	i	-1%	9.2µM*	6%	2%
CC(C)Cc1ccc(S(=O)(=O)Nc2cccnc2)cc1	-1%	i	4.6µM*	i	14%	-10%
Cn1cc(C(=O)N2CCN(S(=O)(=O)c3ccc(F)cc3)CC2)c2ccccc21	x	x	x	x	x	-5%
O=C(NC[C@H]1O[C@@H](CO)[C@@H](O)[C@H]1N1CCN(c2ccccn2)CC1)Nc1ccc(F)cc1F	x	x	x	x	x	10µM*
CC(C)(C)n1nnnc1C(c1cccs1)N(Cc1ccc(Cl)cc1)CC1CCCO1 (configuration not stated)	2%	23µM*	11%	i	u	0%
COC(=O)C1=C(C)N(Cc2ccccc2)C(=NCc2cccc(Cl)c2)N[C@H]1c1cccc(F)c1	-2%	u	u	21µM*	u	x
COc1ccccc1N1CCN(c2ncnc3c2cnn3C)CC1	3%	x	x	x	x	-6%
COc1ccc(N(C(=O)c2ccc(S(=O)(=O)N3CCCCC3)cc2)C2C=CS(=O)(=O)C2)cc1 (configuration not stated)	x	x	x	x	x	41%
Cc1ccc(-c2cc(Nc3ccc(C(=O)N(C)Cc4ccccc4)cc3)ncn2)cc1	x	x	x	x	x	-29%
O=C(C(=O)N(Cc1ccccc1)Cc1ccccc1)c1c(-c2ccccc2)[nH]c2ccccc12	-1%	i	18µM*	i	15%	u
SMILES	PINK1 expr mod	KB-3-1 tox	SW480 rereplic	KB-V1 MDR tox	MCF10A rerep	ALOX12 inh
COc1ccc(NC(=O)C2CCCN2C(=O)NC2CCCCC2)cc1OC (configuration not stated)	-3%	i	-3%	i	-1%	0%
CCOC(=O)CNC(=S)SC	-1%	i	254%	i	0%	122%
Cc1ccc(C(=O)N/N=C/c2ccc(Br)s2)cc1	x	x	x	x	x	-94%
CCC(=O)[C@@H](C)[C@@H](OC(C)=O)[C@H](C)C[C@@H](C)[C@H]1OC(=O)C[C@@]2(O)CC=C(C)C(O2)C(C)=CCCC[C@H](O[C@H]2C[C@@H](OC(N)=O)[C@H](OC(C)=O)[C@@H](C)O2)C=C[C@H](C)C[C@H]1C	4%	1.3µM*	x	i	x	0%
COc1ccc(-c2noc([C@@H]3Cc4nc[nH]c4CN3C(=O)NC3CCCCC3)n2)cc1	x	x	x	x	x	3.5µM*
Cn1cc(C(=O)N/N=C/C(Br)=C/c2ccccc2)ccc1=O	2%	u	u	i	26µM*	0%
Cl/C(=C/c1ccc(Cl)cc1)c1ncc(-c2ccc(Cl)cc2)o1	x	x	x	x	x	35µM*
NNc1cc2c(nn1)CCN(C(=O)c1ccccc1)C2	10%	18µM*	x	i	x	-15%
O=C(c1ccc(N2CCN(C(=O)c3ccc(F)c(F)c3)CC2)cc1)c1cccc(F)c1	-1%	u	27%	u	u	u
Cc1ccc(N/C(N)=N/c2nc(C)cc(N3CCCCC3)n2)c(C)c1	u	16µM*	u	10µM*	18µM*	-4%
N#Cc1ccc(NC(=O)NCc2ccccn2)cc1	x	x	x	x	x	3%
COc1cc(/C=C2\SC(=N)N(c3ccc(F)cc3)C2=O)ccc1O	3%	i	u	u	18µM*	u
CC(C)C(CNC(=O)c1cccc(CS(C)=O)c1)c1ccccc1 (configuration not stated)	x	x	x	x	x	39%
COc1cccc(-c2cc(C(=O)N3CCN(C(=O)c4ccc(Br)o4)CC3)[nH]n2)c1	x	x	x	x	x	-1%
CCCc1cc(=O)n2[nH]c(C)c(-c3ccccc3)c2n1	-1%	u	-4%	u	u	u
COc1cccc(-c2nn(C)c3sc(C(=O)NCCCN(C)Cc4ccccc4)cc23)c1	-1%	u	16µM*	i	u	0%
COc1ccc(NCc2ccccc2[N+](=O)[O-])cc1OC	-1%	i	19%	21µM*	u	-27%
CCCCCn1c(=N)c(S(=O)(=O)c2ccccc2)cc2c(=O)n3ccccc3nc21	-1%	i	x	u	x	-13%
N#Cc1c(NC(=O)CSc2nnc(-c3ccncc3)n2CC2CCCO2)sc2c1CCCC2 (configuration not stated)	0%	i	0%	i	-1%	-9%
Cc1ccc(-c2nc(C#N)c(NCCN3CCOCC3)o2)cc1	x	x	x	x	x	3%
CC(C(=O)Nc1cccc2ncccc12)N1CCCCC1 (configuration not stated)	x	x	x	x	x	18%
CC(=O)c1c(C(C)=O)c(C)n(-c2ccc(I)cc2)c1C	x	x	x	x	x	22%
Cc1ccc(Nc2c(-c3ccccc3)nc3cnccn23)cc1	4%	i	17%	i	23µM*	-1%
